High-throughput results deposited in PubChem by National Center for Advancing Translational Sciences (NCATS).
Only some compounds are listed: those with a hit (about 8.1% of all), similar ones and a draw of the others.
SW480 rerep: inducers of DNA re-replication in SW480 colon cancer cells; 340,000 compounds, 1.8% hits; AID 624297; Potency, µM (series often up to 46.1 µM), hits mostly activators; SW480 DNA re-replication, Hoechst DNA content imaging, 48 h; note: nearly all actives have a fitted effect of over 55% in size
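SW480 cells exposed to compounds for 48 hr at 37 C, 5% CO2, then Hoechst-stained 40 min. Nuclear DNA content imaged by fluorescence scanning (405 nm excitation, 500-530 nm emission); re-replication scored as increased high-intensity nuclei.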
ELG1 DNA repair: inhibitors of ELG1-dependent DNA repair in HEK293T cells; HEK293T ELG1-luciferase reporter, luminescence, 16 h; DNA damage induced by 5-fluorouridine; Potency, µM (series often up to 46.1 µM), actives largely listed as inhibitors; 330,000 compounds, 2.3% hits; AID 504467; note: nearly all actives have a fitted effect of over 55% in size
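5-Fluorouridine DNA damage + compound/DMSO, 2,000 cells/well, 16 h, 37 °C/5% CO2. ONE-Glo, 30 min RT, luminescence. Readout = decrease in reporter signal.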
KB-V1 MDR tox: KB-V1 MDR subline cytotoxicity. AID 1347076. Potency, µM (top dose mostly 46.1 µM), actives largely listed as cytotoxic. KB-V1 MDR cells viability, CellTiter-Glo, 72 h. 400,000 compounds, 3.4% hits; note: nearly all actives have a fitted effect of over 60% in size
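KB-V1 cells (P-gp-expressing MDR subline of KB-3-1) in phenol-red-free DMEM with 10% FBS were exposed to library compounds over a concentration series for 72 h at 37 degrees C. Viability read by CellTiter-Glo luminescence; concentration-effect curves fitted after normalization.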
KB-3-1 cytotox: KB-3-1 parental cell cytotoxicity. KB-3-1 viability, CellTiter-Glo ATP luminescence, 72 h. Potency, µM (series often up to 46.1 µM), most hits filed as cytotoxic. 400,000 compounds, 1.4% hits. AID 1347075; note: nearly all actives have a fitted effect of over 60% in size
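Screening of KB-3-1 cells (DMEM, 10% FBS, phenol-red free) ran from lowest to highest compound concentration; after 72 h at 37 °C viability was read luminescently and curves fitted.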
MCF10A rerep: inducers of DNA re-replication in MCF 10A breast cells; 350,000 compounds, 2.9% hits; Potency, µM (series often up to 46.1 µM), most hits filed as activators; MCF 10A DNA re-replication, Hoechst nuclear intensity, 48 h; AID 624296; note: nearly all actives have a fitted effect of over 50% in size
Hits are given with their value; - = inactive; ? = inconclusive; . = no result given. Calls come from the whole dose curve; as a rule, active = well fitted curve in the direction sought with a large enough effect; inconclusive = small, poorly fitted or top-dose-only effect, or another doubt; inactive = no such curve, though single readings can be large; an effect the other way counts as inactive or inconclusive.

SMILES | SW480 rerep | ELG1 DNA repair | KB-V1 MDR tox | KB-3-1 cytotox | MCF10A rerep
COc1ccc(OC)c(-c2nnc3n2N=C(c2ccc(OC)c(OC)c2)CS3)c1 | ? | - | ? | ? | ?
CCOC(=O)c1c(NC(=O)c2ccc(Cl)cc2)csc1C | - | - | 9.2µM | - | -
Cc1cc(NC(=O)c2ccccc2F)on1 | 20.6µM | ? | - | - | -
CC1(C)c2[nH]c3ccccc3c2C[C@@H]2C(=O)N(Cc3ccccc3)C(=O)N21 | ? | . | ? | - | 23µM
CCNC(=S)N1CCN(S(=O)(=O)/C=C/c2ccccc2)CC1 | - | - | ? | - | -
CCn1cc(C(=O)NCCc2ccc(Cl)cc2)c(=O)c2cc(S(=O)(=O)N(C)C)ccc21 | - | - | - | ? | -
O=C(Nc1sc2c(c1C(=O)c1ccccc1)CCCC2)c1cccnc1 | - | - | - | - | -
C/C(N)=C(/C#N)C(=O)COC(=O)[C@@H](NC(=O)c1ccccc1Cl)C(C)C | - | - | - | - | 2.1µM
COCCNC(=O)c1cc2c(=O)n3cccc(C)c3nc2n1C | - | ? | 5.8µM | 3.26µM | ?
O=C(NCCc1c[nH]c2ccccc12)c1ccc2c(c1)OCO2 | - | ? | - | - | -
O=C(O/N=C\c1ccc(N2CCCCC2)c([N+](=O)[O-])c1)c1cccc(C(F)(F)F)c1 | - | - | ? | ? | -
Cc1ccc(C2(C(=O)N3CCC(n4nc(-c5ccccc5)oc4=O)CC3)CC2)cc1 | - | - | - | - | 21µM
CC(=O)c1sc(NC(=O)CCS(=O)(=O)c2ccc(F)cc2)nc1C | . | . | - | - | .
CCn1c(=O)c(C(=O)CN2CCCc3ccccc32)c(N)n(Cc2ccccc2)c1=O | ? | ? | ? | ? | -
Cc1[nH]n(C2=NCCS2)c(=O)c1N=Nc1cccc(C(F)(F)F)c1 | ? | 2.9µM | - | ? | -
CC(C)Cn1nc(NC(=O)c2cccs2)c2cc3ccccc3nc21 | 16µM | 21µM | - | - | ?
COC(=O)c1cc(S(=O)(=O)N2CCN(c3cccc(Cl)c3)CC2)c[nH]1 | - | - | - | - | -
O=[N+]([O-])c1ccccc1CNC1CCCCCC1 | - | - | - | - | -
Cc1nnc(N/N=C/c2cc([N+](=O)[O-])c(N3CCC(C)CC3)cc2N2CCC(C)CC2)n1N | ? | ? | 23µM | - | ?
Cc1cccc(C(=O)N=c2c(C#N)cc3c(=O)n4cccc(C)c4nc3n2Cc2ccco2)c1 | 23µM | ? | - | ? | 18µM
C/C(=N\NC(=O)Cc1ccccc1)c1cccs1 | - | ? | - | - | 18µM
Cc1ccc(C)c(NC(=S)N(C)C)c1 | ? | - | - | - | -
CCOc1ccc(C(=O)N/N=C/c2ccccc2[N+](=O)[O-])cc1 | - | ? | ? | - | -
Cc1cc(N2CCCCC2)nc2ccc(NC(=O)c3ccc(Br)o3)cc12 | ? | ? | ? | ? | 8.2µM
Cc1cnc(NC(=O)COc2ccc3c(c2)CCC3)s1 | - | ? | - | - | -
SMILES | SW480 rerep | ELG1 DNA repair | KB-V1 MDR tox | KB-3-1 cytotox | MCF10A rerep
O=C(Cn1ncc2c3ccccc3n(Cc3ccccc3)c2c1=O)NCc1ccccc1 | . | . | - | - | .
COc1ccc2c(-c3ccccc3)cc(SCC(=O)N(C)C)nc2c1 | - | ? | - | - | -
O=C(NCc1ccc2c(c1)OCO2)Oc1ccccc1 | ? | ? | - | - | -
Cc1cc(OC(=O)c2ccc(F)cc2)c([N+](=O)[O-])c(=O)[nH]1 | - | - | - | - | -
CCCC(=O)Nc1ccc2nc(SCC(=O)N3CCCC3)sc2c1 | - | ? | ? | - | -
COCc1nc(-c2cc(Br)ccc2OC)no1 | - | . | - | - | -
Cc1csc(C(C#N)C(=O)c2ccc(S(=O)(=O)N3CCCC3)cc2)n1 (stereo not drawn) | - | - | - | - | -
COc1ccc(Cl)cc1NC(=O)Cn1c(=O)n(CCCC(=O)NCCc2ccc(OC)c(OC)c2)c(=O)c2ccccc21 | . | . | - | - | .
Cc1ccc(O)c(C(=O)c2cc(C#N)c(=O)n(-c3nccs3)c2)c1 | - | - | ? | ? | 12µM
COc1ccc(C(=O)/C=C/c2cn(CC(O)CN3CCCCCC3)c3ccccc23)cc1OC (stereo not drawn) | . | . | - | ? | .
NS(=O)(=O)c1ccc(NC(=O)/C=C/c2cccs2)cc1 | 23.1µM | ? | - | - | -
c1ccc(C2OC3c4cccc5cccc(c45)C3N2c2ccccc2)cc1 (stereo not drawn) | ? | - | - | - | 18µM
CCOc1ccc2[nH]c(=O)c(CN(Cc3ccccc3OC)C(=O)c3ccccc3)cc2c1 | ? | ? | 4.6µM | 5.2µM | 21µM
Cc1cccc(N2CCN(C(=O)c3cn(C)c(=O)c4c3c3ccccc3n4C)CC2)c1C | ? | 23µM | ? | ? | ?
COC(=O)c1ccccc1NC(=O)CSc1nc2ccccc2nc1Cc1ccc(F)cc1 | . | . | ? | - | .
CC[C@H](C)[C@@H]1NC(=O)[C@@H](CC(C)C)NC(=O)[C@H](C(C)C)NC(=O)[C@H]2CSSC[C@H](NC1=O)C(=O)N2 | . | . | - | 1.2µM | .
CCOc1ccc2nc(NCCO)[nH]c2c1 | - | - | - | - | -
CCC(C)NS(=O)(=O)c1ccc(OCC(=O)NCc2cccnc2)cc1 (stereo not drawn) | - | - | - | - | -
CCc1ccc(Nc2n[n+](-c3ccccc3)c(-c3ccc(OCc4ccccc4)cc3)s2)cc1 | - | 13µM | - | ? | -
O=C(CCS(=O)(=O)c1ccccc1)Nc1nc(-c2cccs2)cs1 | ? | ? | 23.1µM | - | ?
Cc1cc(C)c(NC(=O)CSc2ccc(-c3ccccn3)nn2)c(C)c1 | - | - | ? | - | -
CCOC(=O)c1c(NC(=O)CN2CCCCC2)sc(CN(C)C)c1-c1ccccc1 | 16µM | - | - | - | 26µM
Oc1[nH]c2ccccc2c1C=Nc1ccc2c(c1)OCCO2 | - | ? | 16.4µM | - | ?
O=C(Nc1ccc2nc3n(c(=O)c2c1)CCCC3)c1cccc(F)c1 | - | ? | - | - | -
CCCCn1c(SCC(=O)N2CCC(C)CC2)nc2ccsc2c1=O | - | ? | 1.16µM | - | -
SMILES | SW480 rerep | ELG1 DNA repair | KB-V1 MDR tox | KB-3-1 cytotox | MCF10A rerep
CCOC(=O)C1CCN(c2cc(=O)n(-c3ccc(OC)cc3)c(=O)[nH]2)CC1 | - | - | - | ? | -
O=C1c2ccccc2NC(c2cccc(O)c2)N1c1ccccc1 (stereo not drawn) | ? | - | - | - | -
O=S(=O)(C/C(=C/CO)S(=O)(=O)c1ccccc1)c1ccccc1 | 1.2µM | ? | ? | ? | 0.82µM
N#CCCNS(=O)(=O)c1ccc(C(=O)OCC(=O)Nc2ccc3c(c2)OCO3)cc1 | - | ? | - | - | -
CO/N=C/c1ccc(N2CCN(C(=O)c3ccc(F)cc3)CC2)c([N+](=O)[O-])c1 | - | ? | 16.4µM | - | -
CN(C)S(=O)(=O)c1ccc(C(=O)NCc2ccccn2)cc1 | - | - | - | - | -
CCN(CC)CCP(=O)(c1ccccc1)c1ccccc1 | ? | - | - | - | 9.2µM
O=C(CN(c1ccc(Cl)c(C(F)(F)F)c1)S(=O)(=O)c1ccccc1)N1CCOCC1 | - | - | - | - | -
CC1(C)Cc2ccccc2C(/C(=N\Nc2cccc(Cl)c2)C(N)=O)=N1 | - | 16µM | - | ? | ?
CCNC(=S)NNC(=O)c1cc(-c2ccccc2C)nc2ccccc12 | - | - | 16.4µM | - | -
